The record followed here is PubChem BioAssay (NCATS).

SMILES strings stand for the structures. The source made the active and inactive calls. Calls follow the shape of the dose curve; as a rule, active = well fitted inhibition curve with a large enough effect; inconclusive = small, poorly fitted or top-dose-only effect; inactive = flat fitted curve, though single readings scatter.

The target of this experiment is DNA dC->dU-editing enzyme APOBEC-3G (Homo sapiens) (UniProt Q9HC16). Description: qHTS for inhibitors of Vif-A3G interactions: Validation (AID 588379). Also: 0% is about no effect. The note with it: Vif-A3G protein interaction assay; series mostly up to 46.1 µM; activity change, negative = inhibition: at the top concentration. The source says: The recent discovery and characterization of host restriction factors, which provide a potent defense to invading retroviruses, has provided new targets for antiviral drug development. APOBEC3G (A3G) and APOBEC3F (A3F) are potent cytidine deaminases that block HIV-1 replication; HIV-1 expresses the Vif protein, which counteracts A3G and A3F by binding to them and inducing their proteasomal degradation.
Sequence of DNA dC->dU-editing enzyme APOBEC-3G (Homo sapiens) (Q9HC16 whole entry, looked up): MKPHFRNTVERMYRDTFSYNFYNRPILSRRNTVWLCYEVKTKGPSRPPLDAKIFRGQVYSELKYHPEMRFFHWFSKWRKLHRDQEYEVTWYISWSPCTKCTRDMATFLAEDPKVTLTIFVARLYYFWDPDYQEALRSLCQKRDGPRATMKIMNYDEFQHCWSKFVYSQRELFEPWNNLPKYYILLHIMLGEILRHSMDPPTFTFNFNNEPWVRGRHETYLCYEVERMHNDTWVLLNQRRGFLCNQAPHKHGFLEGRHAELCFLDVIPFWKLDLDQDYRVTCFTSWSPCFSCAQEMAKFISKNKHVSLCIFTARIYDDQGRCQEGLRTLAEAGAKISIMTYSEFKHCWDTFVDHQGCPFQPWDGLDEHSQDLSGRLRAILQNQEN
The Vif-A3G and Vif-A3F interactions provide two potential targets for development of small molecules which can interfere with the ability of Vif to degrade A3G or A3F. […] To identify inhibitors that can interfere with Vif mediated degradation of A3G and A3F, we have developed Hela cell lines that stably express A3G or A3F tagged with eYFP at the C-terminal end (A3G-eYFP or A3F-eYFP, respectively) and Vif. In the absence of an inhibitor, Vif induces degradation of A3G-eYFP and A3F-eYFP, and the cells are not fluorescent. In the presence of an inhibitor, it is expected that Vif will be unable to degrade A3G-eYFP and/or A3F-eYFP, resulting in an increase in yellow fluorescence. In this assays Vif A3G was screened against the Molecular Library Small Molecile Repository (MLSMR).
NIH Chemical Genomics Center [NCGC]
NIH Molecular Libraries Probe Centers Network [MLPCN]
Assay Submitter (PI): Vinay Pathak, National Cancer Institute
5 uL of 700 cells/well of A3G-YFP cells are dispensed into black, clear bottom plates. The plates are incubated overnight at 37 deg C. 23 nL of compounds are added by pintool. The plates are incubated overnight at 37 deg C and then read on the TTP Acumen (Ex 488/ Em 500-530).
(In general: qHTS replaces the single test concentration by a dilution series.)
With `CNCCCCOc1ccccc1Cc1ccccc1`, the “activity change, negative = inhibition” value was -2.14% (inactive). `Cl/C(=C\n1cncn1)c1ccc(Cl)cc1Cl`: the “activity change, negative = inhibition” value was -1.25% (inactive). Turning to `CC(C)(C)NC[C@H](O)COc1nsnc1N1CCOCC1`, the “activity change, negative = inhibition” value is -1.88% (inactive). Take `CO[C@]12C[C@@H](COC(=O)c3cncc(Br)c3)CN(C)[C@@H]1Cc1cn(C)c3cccc2c13`: the “activity change, negative = inhibition” value is -4.87% (inactive). Regarding `CN(C)CCC[C@@]1(c2ccc(F)cc2)OCc2cc(C#N)ccc21`, the “activity change, negative = inhibition” value was -4.6% (inactive).

Regarding `CN1CCc2cccc3c2[C@H]1Cc1ccc(O)c(O)c1-3`, the “activity change, negative = inhibition” value is -5.44% (inactive).

Turning to `COc1ccccc1N1CCN(CCCCNC(=O)c2ccc(-c3ccc(C(C)=O)cc3)cc2)CC1`, the “activity change, negative = inhibition” value is 1.62% (inactive). Turning to `CN=C(N)NCCC[C@H](N)C(=O)O`, the “activity change, negative = inhibition” value was 0.49% (inactive). With `Cc1ncc(CO)c(C=O)c1O`, the “activity change, negative = inhibition” value is -1.47% (inactive). Consider `CN1CCC[C@@H]1CCO[C@](C)(c1ccccc1)c1ccc(Cl)cc1`, for which the “activity change, negative = inhibition” value was 0.64% (inactive). Take `O=c1[nH]c(=O)n([C@H]2C[C@H](O)[C@@H](CO)O2)cc1F`: the “activity change, negative = inhibition” value is -1.8% (inactive).

Turning to `O=C(c1ccc(F)cc1)C1CCN(CCn2c(=S)[nH]c3ccccc3c2=O)CC1`, the “activity change, negative = inhibition” value was 1.09% (inactive).
